About 35 (1%) of roughly 3,300 compounds were called active. Rule as the data show it: active = inhibition above about 11%; inactive = the rest. Not all results are given here.
molecular target: 1-phosphatidylinositol 4,5-bisphosphate phosphodiesterase beta-3 (Homo sapiens) (UniProt Q01970); test: retest of human PLCB3 enzyme blockers – biochemical, fluorescence, purified enzyme, confirmation (AID 743261); details: purified PLC-beta3, fluorogenic substrate fluorescence; at 12.3 µM; stronger effect = higher value
Sequence (Q01970 whole entry, looked up): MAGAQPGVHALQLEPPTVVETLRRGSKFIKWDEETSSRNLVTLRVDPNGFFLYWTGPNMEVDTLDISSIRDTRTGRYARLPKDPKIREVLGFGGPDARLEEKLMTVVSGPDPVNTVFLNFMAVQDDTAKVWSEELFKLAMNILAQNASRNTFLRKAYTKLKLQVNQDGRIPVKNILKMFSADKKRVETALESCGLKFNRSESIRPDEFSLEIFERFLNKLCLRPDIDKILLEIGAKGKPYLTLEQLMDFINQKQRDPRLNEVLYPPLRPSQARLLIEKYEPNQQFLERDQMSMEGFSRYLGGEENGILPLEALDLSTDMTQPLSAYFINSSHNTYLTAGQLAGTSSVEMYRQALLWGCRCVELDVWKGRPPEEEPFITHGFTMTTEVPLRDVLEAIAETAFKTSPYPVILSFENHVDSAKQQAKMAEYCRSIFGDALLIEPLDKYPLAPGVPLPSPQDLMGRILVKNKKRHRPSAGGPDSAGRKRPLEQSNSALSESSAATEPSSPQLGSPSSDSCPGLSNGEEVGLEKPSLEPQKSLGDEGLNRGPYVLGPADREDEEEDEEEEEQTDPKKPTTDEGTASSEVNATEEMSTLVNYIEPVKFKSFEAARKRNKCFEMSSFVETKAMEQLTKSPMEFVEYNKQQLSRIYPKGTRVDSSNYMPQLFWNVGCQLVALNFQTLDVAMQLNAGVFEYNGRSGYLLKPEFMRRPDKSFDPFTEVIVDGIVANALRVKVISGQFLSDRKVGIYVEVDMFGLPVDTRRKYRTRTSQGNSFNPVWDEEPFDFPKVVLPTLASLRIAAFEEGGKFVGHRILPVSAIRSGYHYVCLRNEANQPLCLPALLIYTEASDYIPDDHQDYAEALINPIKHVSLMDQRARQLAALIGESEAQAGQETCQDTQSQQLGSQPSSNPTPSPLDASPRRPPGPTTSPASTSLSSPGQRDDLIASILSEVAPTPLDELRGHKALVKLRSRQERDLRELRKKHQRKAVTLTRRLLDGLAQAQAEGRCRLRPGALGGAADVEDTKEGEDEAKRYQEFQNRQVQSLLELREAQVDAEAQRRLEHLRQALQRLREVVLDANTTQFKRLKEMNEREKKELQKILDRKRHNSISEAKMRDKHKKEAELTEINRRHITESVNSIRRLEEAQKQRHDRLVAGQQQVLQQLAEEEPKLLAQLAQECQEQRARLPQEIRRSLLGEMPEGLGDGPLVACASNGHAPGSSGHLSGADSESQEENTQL

inhibition, active:
C=CC1=C(C(=O)O)N2C(=O)[C@@H](NC(=O)/C(=N\OCC(=O)O)c3csc(N)n3)[C@H]2SC1 20.5%

inhibition, inactive:
CN(CC(=O)NC1CCCCC1)S(=O)(=O)c1ccc(Br)s1 3.57%
Cc1cc(C)c(NC(=O)CN2CCOCCOCCOCCOCC2)c(C)c1 0.38%
CC(=O)C1=C(O)C(=O)N(c2cccnc2)C1c1ccc([N+](=O)[O-])cc1 (stereo not drawn) -1.47%
COCCNC(=O)C(c1ccc(O)cc1)N(C(=O)CCC(=O)Nc1nccs1)c1ccc(C)cc1 (stereo not drawn) -0.24%
CCc1c(C)n([O-])c2c([n+]1=O)CCCCC2 -2.11%
NC1=NN(c2cccc(C(=O)O)c2)C(=O)C1 0.11%
O=C(Nc1cccc([N+](=O)[O-])c1)Nn1cnnc1 0.35%
CCOc1cccc(-c2nnc3sc(COc4ccc(OC)cc4)nn23)c1 -3.2%
O=C1CS(=O)CN1c1ccc(Oc2ccccc2)cc1 (stereo not drawn) 0.56%
Cc1nc(Nc2ccccc2C)c2cnn(C)c2n1 -0.91%
N#Cc1c(NC(=O)C2CCCO2)sc2c1CCCCC2 (stereo not drawn) -7.76%
O=S(=O)(Nc1ccc(Oc2ncccn2)c(Cl)c1)c1ccc(F)cc1 -3.4%
Nn1cnnc1N/N=C/c1cc([N+](=O)[O-])c(Cl)cc1Cl -0.09%
Cc1ccc(S(=O)(=O)Cn2nnnc2CN2CCN(Cc3ccc4c(c3)OCO4)CC2)cc1 2.26%
O=C(CSc1nnc(-c2ccncc2)n1C1CCCCC1)Nc1ccccc1 -1.28%
Cc1ccc(C(=O)N2CCN(C(=O)N3CCOCC3)CC2)cc1 -1.36%
O=S1(=O)c2ccc(Br)cc2OC[C@H](Cc2ccccc2)N1Cc1cn(Cc2ccccc2)nn1 6.58%
C=CCOc1ccc(Cl)cc1CNCCCN1CCOCC1 1.5%
O=C(C[C@H]1C(=O)N(c2ccc(F)c(F)c2)C[C@@H]1Cc1ccccc1)Nc1ccccc1 9.92%
O=S(=O)(c1ccc(F)cc1)N1CCN(C(=S)NC2CCCC2)CC1 -3.43%
COc1ccc(/C=C2\N=C3CCCN3C2=O)cc1 -5.85%
CCOC(=O)C1CCN(C(=O)c2ccccc2N(C)S(=O)(=O)c2ccccc2)CC1 1.21%
Cc1c(C(=O)c2cccc([N+](=O)[O-])c2)c2ccccn2c1CCC#N 6.14%
O=[N+]([O-])c1cc(C(F)(F)F)ccc1NN=C1CCCC1 2.81%
C=CCOc1ccccc1/C=N/NC(=O)Cc1ccccc1 -2.73%
O=C(O)c1ccc(Cn2c(=S)[nH]c3cc(Cl)ccc3c2=O)cc1 -7.23%
O=C(CSc1ncn[nH]1)N/N=C/c1ccc(F)cc1 1.52%
CN(C)/C=C(/C(=O)c1ccc(Cl)cc1)S(=O)(=O)c1ccccc1 -1.45%
Cc1ccc(C23CC4CC(CC(C(=O)NCC(=O)O)(C4)C2)C3)cc1 4.19%
CCc1ccc(-c2nc(SCC(=O)NC3CCCC3)n[nH]2)cc1 -2.19%
CC(C)C(NC(=O)C1CCC(C(C)(C)C)CC1)C(=O)NCCCN1CCCCC1 (stereo not drawn) 0.28%
COc1ccc([N+](=O)[O-])cc1N(CC(O)Cn1nnc2ccccc21)S(=O)(=O)c1ccc(C)cc1 (stereo not drawn) 3.85%
Cc1cc(NC(=O)c2ccc(F)cc2)ccc1NC(=O)c1ccco1 8.74%
CCOc1ccccc1NC(=O)c1cccnc1 -4.38%
COCc1cc(C(C)=O)ccc1OC 0.95%
COCCCN(C(=S)Nc1c(C)cc(C)cc1C)C(C)c1ccncc1 (stereo not drawn) 3.06%
FC(F)(F)c1cnc(Oc2ccccc2-c2nnc(-c3ccc(Cl)cc3)o2)c(Cl)c1 -7.7%
S=c1[nH]nc(-c2cccnc2)n1/N=C/C(Cl)=C\c1ccccc1 -5.69%
Nc1nc(NCC(=O)O)nc(N2CCCCCC2)c1[N+](=O)[O-] 5.2%
Cc1ccc(S(=O)(=O)N2CCCCC2)cc1NC(=O)CCNC(=O)c1ccccc1 -5.41%
O=C(CSc1ccccc1)Nc1cccc(S(=O)(=O)N2CCOCC2)c1 4.18%
COc1ccccc1C(=O)Nc1cccc(C(=O)N2CCOCC2)c1 -1.43%
COc1cc(OC)nc(S(C)(=O)=O)n1 -3.28%
CN(C(=O)c1ccc(NC(=O)Cc2cccc(NC(=O)C3CCN(C(=O)c4ccccc4)CC3)c2)cc1)C1CC1 -1%
Clc1ccc(C2[C@H]3CN(CC4CCCCC4)[C@H](c4ccccc4)C34CC2(c2cccnc2)C4)cn1 (stereo partly drawn) -4.05%
CC1CCN(S(=O)(=O)c2ccc(S(=O)(=O)NCc3ccco3)cc2)CC1 -1.58%
O=C(C1CCCO1)N1CCN(C(=S)Nc2cccc(Cl)c2)CC1 (stereo not drawn) -2.93%
Cc1ccc(C)c(N2CCN(S(=O)(=O)c3c(C)[nH]c(C)c3C(=O)N3CCCC3)CC2)c1 -5.1%
Cc1ccc(/C=N/NC(=O)CSc2nc3ccccc3o2)cc1 -1.23%
CCOc1ccccc1C1CC(c2cccc(NS(C)(=O)=O)c2)=NN1C(=O)c1ccccc1 (stereo not drawn) -3.53%
C/C(CC(C)C)=N\Oc1nc(C)cc(C)n1 -3.23%
CCC1S/C(=N/N=C/c2ccco2)NC1=O (stereo not drawn) 3.39%

— PubChem BioAssay AID743261 (The Scripps Research Institute Molecular Screening Center, 2014)
